This passage reports binding signal results from PMC9911399, “Two distinct binding modes provide the RNA-binding protein RbFox with extraordinary sequence specificity”.

T1: RBFOX1 RRM (Homo sapiens, UniProt Q9NWB1 109-208)
T1 sequence: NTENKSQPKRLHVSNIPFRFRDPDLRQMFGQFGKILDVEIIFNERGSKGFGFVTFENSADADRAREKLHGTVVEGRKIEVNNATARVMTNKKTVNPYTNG

B1: AGUCCCC (DNA:RNA)
RNA: GGGAGACCGGAAUUCAGAUUGUCCAGUCCCCUUAAAUCCCGUCGUAGCCACCA
DNA 1: CAATCTGAATTCCGGTCTCCC
DNA 2: TGGTGGCTACGACGGGATT
B2: CUUCGCU (DNA:RNA)
RNA: B1 RNA with A25C, G26U, C29G, C31U
DNA 1: CAATCTGAATTCCGGTCTCCC
DNA 2: TGGTGGCTACGACGGGATT
B3: GCGUUAG (DNA:RNA)
RNA: GGGAGACCGGAAUUCAGAUUGUCCGCGUUAGUUAAAUCCCGUCGUAGCCACCA
DNA 1: CAATCTGAATTCCGGTCTCCC
DNA 2: TGGTGGCTACGACGGGATT
B4: CUUGGGA (DNA:RNA)
RNA: B1 RNA with A25C, G26U, C28G, C29G, C30G, C31A
DNA 1: CAATCTGAATTCCGGTCTCCC
DNA 2: TGGTGGCTACGACGGGATT
B5: UUGCUAG (DNA:RNA)
RNA: B3 RNA with G25U, C26U, U28C
DNA 1: CAATCTGAATTCCGGTCTCCC
DNA 2: TGGTGGCTACGACGGGATT
B6: UGCUUUU (DNA:RNA)
RNA: B3 RNA with G25U, C26G, G27C, A30U, G31U
DNA 1: CAATCTGAATTCCGGTCTCCC
DNA 2: TGGTGGCTACGACGGGATT
B7: CCCCUGC (DNA:RNA)
RNA: B1 RNA with A25C, G26C, U27C, C29U, C30G
DNA 1: CAATCTGAATTCCGGTCTCCC
DNA 2: TGGTGGCTACGACGGGATT
B8: UGCUUUG (DNA:RNA)
RNA: B3 RNA with G25U, C26G, G27C, A30U
DNA 1: CAATCTGAATTCCGGTCTCCC
DNA 2: TGGTGGCTACGACGGGATT
B9: UCCUUGC (DNA:RNA)
RNA: B3 RNA with G25U, G27C, A30G, G31C
DNA 1: CAATCTGAATTCCGGTCTCCC
DNA 2: TGGTGGCTACGACGGGATT
B10: UGCUGCU (DNA:RNA)
RNA: B1 RNA with A25U, U27C, C28U, C29G, C31U
DNA 1: CAATCTGAATTCCGGTCTCCC
DNA 2: TGGTGGCTACGACGGGATT
B11: UUGCUUG (DNA:RNA)
RNA: B3 RNA with G25U, C26U, U28C, A30U
DNA 1: CAATCTGAATTCCGGTCTCCC
DNA 2: TGGTGGCTACGACGGGATT
B12: UUGUUGC (DNA:RNA)
RNA: B3 RNA with G25U, C26U, A30G, G31C
DNA 1: CAATCTGAATTCCGGTCTCCC
DNA 2: TGGTGGCTACGACGGGATT
B13: CUGCUGC (DNA:RNA)
RNA: B1 RNA with A25C, G26U, U27G, C29U, C30G
DNA 1: CAATCTGAATTCCGGTCTCCC
DNA 2: TGGTGGCTACGACGGGATT
B14: CUGCUUG (DNA:RNA)
RNA: B3 RNA with G25C, C26U, U28C, A30U
DNA 1: CAATCTGAATTCCGGTCTCCC
DNA 2: TGGTGGCTACGACGGGATT
B15: GUGCUAG (DNA:RNA)
RNA: B3 RNA with C26U, U28C
DNA 1: CAATCTGAATTCCGGTCTCCC
DNA 2: TGGTGGCTACGACGGGATT
B16: UUGUUAG (DNA:RNA)
RNA: B3 RNA with G25U, C26U
DNA 1: CAATCTGAATTCCGGTCTCCC
DNA 2: TGGTGGCTACGACGGGATT
B17: GACGAUG (DNA:RNA)
RNA: B3 RNA with C26A, G27C, U28G, U29A, A30U
DNA 1: CAATCTGAATTCCGGTCTCCC
DNA 2: TGGTGGCTACGACGGGATT
B18: AAAUAUU (DNA:RNA)
RNA: B1 RNA with G26A, U27A, C28U, C29A, C30U, C31U
DNA 1: CAATCTGAATTCCGGTCTCCC
DNA 2: TGGTGGCTACGACGGGATT
B19: CUUGAAA (DNA:RNA)
RNA: B1 RNA with A25C, G26U, C28G, C29A, C30A, C31A
DNA 1: CAATCTGAATTCCGGTCTCCC
DNA 2: TGGTGGCTACGACGGGATT
B20: CGUUCGG (DNA:RNA)
RNA: B1 RNA with A25C, C28U, C30G, C31G
DNA 1: CAATCTGAATTCCGGTCTCCC
DNA 2: TGGTGGCTACGACGGGATT

Where a chain is given by its changes, count along the chain named. In all, about 16,000 sequences were measured (“ka relative to ugcaugu”: median about 0.0091, highest 2% from about 0.032 on). Only a selection was taken, and the highest values are over-represented in it overall.

This experiment has as its target T1, RBFOX1 RRM. In words: EMSA; HiTS-Eq, 1 nM pool, 10 min; buffer printed only for the single-RNA assays: 10 mM Tris pH 7.5, 150 mM NaCl, 3.4 mM EDTA, 0.001% NP-40, 30 C. Particulars: tags: His6 N-terminal (pET28a); label: 5' 32P. In a few lines:
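Purified wild-type or mutant RbFox RRM at increasing concentrations was equilibrated with 1 nM of 5′-radiolabelled RNA carrying 7 randomized nucleotides for 10 min in 50 µL. Unbound RNA was separated by 8% native PAGE and sequenced. Relative association constants came from read-count changes of each RNA species compared with the control reaction, normalised to the cognate motif.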
As to B1, the binding signal was 0.0101 KA relative to UGCAUGU. Next, B2: 0.0136 KA relative to UGCAUGU; B3: 0.0109 KA relative to UGCAUGU; B4: 0.00252 KA relative to UGCAUGU. Next, B5: 0.0399 KA relative to UGCAUGU; B6: 0.0211 KA relative to UGCAUGU; B7: 0.00603 KA relative to UGCAUGU. For B8, the binding signal is 0.0377 KA relative to UGCAUGU. As for B9, the binding signal is 0.0155 KA relative to UGCAUGU. As for B10, the figure is 0.0249 KA relative to UGCAUGU; as for B11, 0.0749 KA relative to UGCAUGU.

In the case of B12, the binding signal was 0.0249 KA relative to UGCAUGU.

For the molecule B13, the binding signal is 0.0217 KA relative to UGCAUGU.

As to B14, the binding signal is 0.0459 KA relative to UGCAUGU. Next, B15: 0.0307 KA relative to UGCAUGU. With B16, the binding signal was 0.0257 KA relative to UGCAUGU. On to B17, for which the binding signal was 0.0266 KA relative to UGCAUGU. As for B18, the figure is 0.00092 KA relative to UGCAUGU; as for B19, 0.00785 KA relative to UGCAUGU; as for B20, 0.0132 KA relative to UGCAUGU.
